Bioassay records deposited in PubChem by National Center for Advancing Translational Sciences (NCATS).
Rows were chosen to be rich in hits. Some 5.7% of all compounds tested hit in one or more screens of this group.
JMJD2A Tudor inh: blocks the human JMJD2A Tudor domain. O75164. AID 504339. Potency, µM (top dose mostly 114 µM), for inactives: at the top dose activity change, negative = inhibition, most hits filed as inhibitors. AlphaScreen JMJD2A-Tudor / H3K4me3 peptide binding. 390,000 compounds, 4.4% hits; also: potency is read from the fitted curve at half-maximal effect; % is scaled to controls: 0 for no effect and ±100 for the full control effect; nearly all actives have a fitted effect of over 50% in size
BAZ2B inh: BAZ2B (human) inhibition; AlphaScreen BAZ2B-H3K14Ac peptide displacement; Potency, µM (titrated, usually from 114 µM), for the others: at the top dose activity change, negative = inhibition, most hits filed as inhibitors; Q9UIF8; 360,000 compounds, 4.4% hits; also: potency is read from the fitted curve at half-maximal effect; % is scaled to controls: 0 for no effect and ±100 for the full control effect; nearly all actives have a fitted effect of over 60% in size
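Compounds, titrated to a top concentration of 110 uM, were incubated 30 min at room temperature with preformed BAZ2B/acetyl-K14 H3 peptide complex (50 nM each). Proximity signal was measured by AlphaScreen after 20 min with beads.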
L3MBTL1 block: L3MBTL1 (human) inhibition | AID 485360 | AlphaScreen L3MBTL1–H3K9me1 peptide binding | Q9Y468 | Potency, µM (doses to about 57.1 µM), for the others: at the top dose activity, negative = inhibition, hits mostly inhibitors | 230,000 compounds, 0.66% hits; also: potency is read from the fitted curve at half-maximal effect; % is scaled to controls: 0 for no effect and ±100 for the full control effect; nearly all actives have a fitted effect of over 60% in size
Target sequence (Q9Y468 whole entry, looked up): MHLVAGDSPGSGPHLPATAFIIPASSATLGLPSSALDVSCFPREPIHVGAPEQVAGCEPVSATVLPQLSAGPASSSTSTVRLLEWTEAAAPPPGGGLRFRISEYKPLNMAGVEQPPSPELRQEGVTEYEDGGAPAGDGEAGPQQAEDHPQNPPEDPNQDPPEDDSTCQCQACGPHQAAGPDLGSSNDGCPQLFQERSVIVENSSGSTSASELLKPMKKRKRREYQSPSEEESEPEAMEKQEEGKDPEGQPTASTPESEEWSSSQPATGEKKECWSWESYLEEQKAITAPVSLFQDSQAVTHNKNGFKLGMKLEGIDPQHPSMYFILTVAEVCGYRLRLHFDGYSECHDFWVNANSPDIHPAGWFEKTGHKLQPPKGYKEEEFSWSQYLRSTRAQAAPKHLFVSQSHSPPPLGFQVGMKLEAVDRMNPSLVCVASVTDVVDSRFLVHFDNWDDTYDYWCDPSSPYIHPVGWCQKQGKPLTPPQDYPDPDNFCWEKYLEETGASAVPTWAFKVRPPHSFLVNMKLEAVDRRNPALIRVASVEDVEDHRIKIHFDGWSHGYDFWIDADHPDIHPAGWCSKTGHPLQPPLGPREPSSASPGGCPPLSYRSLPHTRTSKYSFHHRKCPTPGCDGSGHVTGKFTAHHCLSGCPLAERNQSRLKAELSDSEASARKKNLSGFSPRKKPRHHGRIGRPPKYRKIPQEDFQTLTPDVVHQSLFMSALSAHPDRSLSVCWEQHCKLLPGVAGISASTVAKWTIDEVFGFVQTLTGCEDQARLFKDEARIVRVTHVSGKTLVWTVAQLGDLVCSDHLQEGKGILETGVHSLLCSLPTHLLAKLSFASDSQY
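AlphaScreen assay: L3MBTL1 (50 nM final) was preincubated 30 min at room temperature with biotinylated H3(1-15)K9me1 peptide (75 nM final), then 30 min with library compounds; streptavidin donor and nickel chelate acceptor beads (10 ug/mL final) added, 30 min dark.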
PI5P4Ka inh: PI5P4K alpha (human) kinase inhibition. PI5P4Kalpha enzyme, ADP-Glo luminescence, 60 min; stronger effect = lower value. 330,000 compounds, 1.2% hits. P48426. max response, %; active = max response of -50% or lower; inconclusive = between -30% and -50%; inactive = -30% or higher; also: value at the top dose of about 77 µM; % is scaled to controls: 0 for no effect and ±100 for the full control effect
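Luminescence from ADP-Glo served as readout of PI5P4Kalpha activity in a qHTS format. Reaction: enzyme, substrate, compound, ATP at 5 microM final, 60 min at RT.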
HP1b binding inh: inhibitors of HP1-beta chromodomain binding to methylated histone tails; Potency, µM (top dose mostly 114 µM), for the others: at the top dose activity change, negative = inhibition, actives largely listed as inhibitors; AlphaScreen HP1-beta / biotin-H3K9me3 peptide binding; AID 540317; 390,000 compounds, 0.56% hits; also: potency is read from the fitted curve at half-maximal effect; nearly all actives have a fitted effect of over 70% in size
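AlphaScreen: HP1-beta (50 nM) preformed 30 min with biotin-H3(1-18)K9me3 peptide (50 nM) in PBS pH 7.4, 0.01% Tween-20. Compound added for 30 min at RT, then streptavidin donor/nickel chelate acceptor beads (10 ug/mL) for 30 min.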
KDM4E inh: inhibitors of human JMJD2E histone demethylase; B2RXH2; JMJD2E catalytic domain, FDH-coupled NADH fluorescence (FDH is formaldehyde dehydrogenase); Potency, µM (top dose mostly 57.1 µM), without a hit: at the highest dose activity change, negative = inhibition, hits mostly inhibitors; 230,000 compounds, 1.6% hits; AID 2147; active = well fitted inhibition curve with a large enough effect, not every such curve was filed as active; inconclusive = small, poorly fitted or top-dose-only effect, or another doubt; inactive = no such curve, though single readings can be large or run the other way;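 also: potency is read from the fitted curve at half-maximal effect; 0% = wells with enzyme and -100% = buffer wells without enzyme; nearly all actives have a fitted effect of over 50% in size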
Active calls of the source: *; ? = inconclusive; / = no result given; [ ] = another dose, or the depositor's remark. Unless noted, calls follow the shape of the dose curve; as a rule, active = well fitted inhibition curve with a large enough effect; inconclusive = small, poorly fitted or top-dose-only effect; inactive = no such curve, though single readings can be large or run the other way.

SMILES | JMJD2A Tudor inh | BAZ2B inh | L3MBTL1 block | PI5P4Ka inh | HP1b binding inh | KDM4E inh
Cc1cc(SCC(=O)c2ccc3c(c2)OCO3)nc2ccccc12 | -4% | 9% | / | / | 54% | -9%
Cc1c(NC(=S)N/N=C\c2ccccc2O)c(=O)n(-c2ccccc2)n1C | 40µM* | 3.2µM* | ? | -6 | 38% | ?
CC(C)C[C@@H](CNCC(=O)[C@H](C)NC(=O)c1[nH]cnc1C(=O)N[C@@H](C)CN)NC(=O)c1nc[nH]c1C(=O)N[C@@H](CO)C(=O)O | 89µM* | / | / | 1 | 27% | /
COc1ccccc1CNC(=O)CCCc1nnc2n(CC(C)C)c(=O)c3sccc3n12 | 23% | 15% | / | / | 73% | /
O=C(O)c1cc(-c2ccccc2)n[nH]1 | -6% | 8% | -17% | / | 50% | 7%
Cn1cnc(C(=O)N2CCN(c3ccccc3)CC2)c1C(=O)N1CCN(c2ccccc2)CC1 | 28µM* | 56µM* | 2% | -5 | -17% | /
Cc1ccc(O)c(CO)n1 | -10% | 5% | 8% | 2 | -4% | ?
O=C(/C=C/c1ccco1)NC(=S)Nc1cccc(C(=O)O)c1 | 20µM* | 32µM* | / | -74* | 20µM* | /
Cc1nnc(SCC(=O)c2cc(C)n(-c3ccc4c(c3)OCO4)c2C)s1 | ? | 45µM* | -26% | / | -22% | -3%
CCc1ccc(S(=O)(=O)c2cn(C)c3cc(N4CCN(CC)CC4)c(F)cc3c2=O)cc1 | -24% | -1% | / | / | -3% | /
O=S(=O)(c1ccccc1)N1CCN(c2nc(C3CC3)nc3ccccc23)CC1 | -21% | / | / | / | / | /
CCN(CC)c1ccc(/C=C2/C(=O)c3ccc(C(=O)O)cc3C2=O)cc1 | ? | 25µM* | 25µM* | -92* | 35µM* | -3%
CC12CN3CC(C)(CN(C1)C3c1ccc(OCc3ccccc3)cc1)C2=O (stereo unspecified) | -11% | -9% | / | / | 32% | /
Cc1ccc(Nc2n[nH]c(=S)s2)c(C)c1 | / | / | / | -88* | / | /
O=C(CN1CCOCC1)Nc1ccc2c(c1)OCCO2 | 32µM* | 50µM* | 8% | 1 | ? | ?
COc1cc(C(=O)N/N=C/c2ccccn2)cc(OC)c1OC | -23% | 25µM* | 39% | 0 | 4% | ?
N#Cc1c(/N=C/c2cccs2)sc2c1CCCCC2 | 40µM* | 8.9µM* | -11%[11.4 µM] | 0 | ? | -3%
CCN(CC)CCN(C(=O)c1cc2ccccc2cc1OC)c1nc2ccc(F)cc2s1 | 32µM* | ? | / | 3 | 19% | /
Cc1csc(=Nc2cccnc2)n1Cc1ccco1 | -19% | 45µM* | / | -2 | -10% | 0%
CNc1cccccc1=S | 11µM* | 10µM* | 4µM* | ? | -19% | 25µM*
CN1C(=O)/C(=C/c2ccc(OCc3ccc(C(=O)O)cc3)c(Cl)c2)NC1=S | -33% | ? | -11% | -20 | 27% | /
COc1cc(CNc2ccc3[nH]c(=O)[nH]c3c2)cc(Cl)c1OCc1ccccc1F | -28% | -16% | / | / | 3% | /
CN(C)c1ccc(NC(=O)Nc2csc3ccccc23)cc1 | ? | 35µM* | -28% | -3 | -8% | -6%
Cc1cccc(C)c1OCC(N)C(C)C (stereo unspecified) | 0% | 71µM* | -3% | 6 | 33% | 0%
COc1ccc(-c2sc3cc4c(cc3c2C#CC2(O)CCCCC2)OCO4)cc1 | -15% | ? | 3% | 23 | 39% | /
SMILES | JMJD2A Tudor inh | BAZ2B inh | L3MBTL1 block | PI5P4Ka inh | HP1b binding inh | KDM4E inh
Oc1c(Br)cc(Br)cc1CNc1ccccn1 | 14% | -3% | 25% | 16 | 25%[57 µM] | 4%
O=c1[nH]c(Nc2ccccc2Cl)cc2ccccc12 | -7% | / | / | 2 | 27% | /
CC(Nc1ccc(N2CCOCC2)cc1)C(=O)N1c2ccccc2CC1C (stereo unspecified) | ? | 35µM* | -28% | -4 | -12% | -11%
O=[N+]([O-])c1cccc(OCCN2CCC(Cc3ccccc3)CC2)c1 | 14µM* | 56µM* | -6% | -7 | ? | /
CC(/C=C1\SC(=S)N(CCCC(=O)Nc2ccc(C(=O)O)cc2)C1=O)=C\c1ccccc1 | ? | 40µM* | -4% | ? | -28% | 3%
COC(=O)C1=C(C)N(C)C(=O)NC1c1cc2c(cc1[N+](=O)[O-])OCO2 (stereo unspecified) | -2% | 50µM* | / | 1 | 29% | ?
COc1ccc(C(=O)NCC(c2ccc3c(c2)OCO3)N2CCN(C)CC2)cc1 (stereo unspecified) | 2% | 1% | / | / | 29%[57 µM] | /
CCC(Sc1nc2ccc(N)cc2s1)C(=O)Nc1nccs1 (stereo unspecified) | 50µM* | -32% | / | -5 | 26% | 3%
CCOc1ccc(S(=O)(=O)N2CCCCC2)cc1NC(=O)Cc1cc(OC)c(OC)c(OC)c1 | / | / | / | -5 | / | /
CCNc1nc(C#N)nc2c1ncn2-c1cccc(Cl)c1 | -1% | / | / | / | / | /
Cc1n[nH]c(=S)n1Cc1ccccc1 | ? | -15% | 0% | 3 | 21% | ?
CN(C)C=Nc1nonc1-c1ncn[nH]1 | 2.5µM* | -10% | 3% | 1 | 10% | ?
O=[N+]([O-])c1ccccc1/C=N\Nc1nccs1 | -20% | -3% | -11% | 11 | 6% | /
Clc1cc(Br)ccc1OCCOCCN1CCCC1 | 32µM* | ? | -1% | 5 | ? | /
COC(=O)c1ccc2c(c1)N(CC(=O)Nc1ccc(C)cc1Cl)C(=O)c1ccccc1S2 | -22% | 0% | / | / | 12%[57 µM] | /
O=S(=O)(c1ccc2oc(=S)[nH]c2c1)N1CCOCC1 | 79µM* | -38% | 1% | -69* | -41% | /
Cc1cc(C)c(OCCCON2C(=O)CCC2=O)c(Br)c1 | -4% | 5% | 8% | 12 | 51% | 17%
Nc1ccccc1SSc1ccccc1N | 32µM* | 45µM* | / | -21 | ? | 3%
CCOC(=O)c1[nH]c(Cc2[nH]c(C(=O)OCC)c(C)c2CCC(=O)OC)c(CCC(=O)OC)c1C | 40µM* | ? | -10% | / | -26% | -9%
O=C(NC1CCCC1)c1sc(=S)n2c1[nH]c(=O)c1ccccc12 | 89µM* | ? | 0% | / | -36% | 2%
COc1ccc(O)c(/C=N/NC(=S)Nc2cccnc2)c1 | 25µM* | / | 11µM* | -18 | 10% | ?
Cc1ccc(SCc2nc(-c3ccc(C(=O)NCC(C)c4ccccc4)cc3)oc2C)cc1 (stereo unspecified) | -18% | -11% | / | / | 31% | /
COc1cc(NC(=O)Cn2c(=O)nc(-c3ccccc3F)c3cc(Cl)ccc32)cc(OC)c1 | -24% | -31% | / | / | 8% | /
Cc1ccc(C)c(NC(=O)C2CCCN2C(=O)NC2CCCCC2)c1 (stereo unspecified) | -19% | -14% | 5% | 2 | 44% | 0%
